From PubChem BioAssay AID1851 (National Center for Advancing Translational Sciences (NCATS), 2009)
About 4,000 (25%) of roughly 16,000 compounds were called active. Not shown: some 26% with an inconclusive outcome. The call rests on the fitted dose curve; in most records, active means well fitted curve in the direction sought with a large enough effect; inconclusive means small, poorly fitted or top-dose-only effect, or effect the other way; inactive means no such curve, though single readings can be large or run the other way. A selection follows.

target: Cytochrome P450 2C9 (Homo sapiens) (UniProt P11712); assay: Cytochrome panel assay with activity outcomes; details: recombinant CYP, pro-luciferin dealkylation, luminescence, p450-cyp2c9; series mostly up to 57.1 µM
On the % scale 0 is the no-effect control and ±100 the full control effect.

Cytochrome P450 2C9 (Homo sapiens), sequence (P11712 whole entry, looked up): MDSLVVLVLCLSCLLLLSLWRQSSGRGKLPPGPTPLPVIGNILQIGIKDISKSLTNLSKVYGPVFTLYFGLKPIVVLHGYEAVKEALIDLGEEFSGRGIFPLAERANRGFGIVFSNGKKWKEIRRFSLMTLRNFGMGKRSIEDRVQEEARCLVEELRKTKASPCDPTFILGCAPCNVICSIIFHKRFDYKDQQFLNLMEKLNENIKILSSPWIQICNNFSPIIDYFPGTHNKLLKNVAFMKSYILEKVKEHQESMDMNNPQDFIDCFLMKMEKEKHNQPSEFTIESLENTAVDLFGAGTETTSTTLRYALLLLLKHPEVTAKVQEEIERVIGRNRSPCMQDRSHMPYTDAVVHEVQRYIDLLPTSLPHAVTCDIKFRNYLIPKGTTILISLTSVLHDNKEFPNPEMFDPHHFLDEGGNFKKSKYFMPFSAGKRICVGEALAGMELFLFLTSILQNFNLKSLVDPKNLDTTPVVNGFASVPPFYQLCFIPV

Row | SMILES | AC50 | activity, negative = inhibition
1 | COc1ccc(-n2c(=O)c(-c3ccccc3)nc3cnc(N4CCNCC4)nc32)cc1 | inactive | 
2 | Cc1ccccc1NC(=O)C(C)c1cccc(C(=O)c2ccccc2)c1 (stereo not given) | 3.16 µM (active) | 
3 | COc1ccc(OC)c2[nH]c(=O)c(CCNS(=O)(=O)c3ccc(C)cc3)cc12 | 3.55 µM (active) | 
4 | O=C1C2CCC(C(O)C2)N1Cc1ccccc1 (stereo not given) | inactive | 
5 | CCCN1CCN(C(=O)CN2C(=O)CC(C)(C)S(=O)(=O)c3ccccc32)CC1 | inactive | 
6 | COc1ccc(NC(=O)N2CCCC3(CCN(C(=O)c4c(C)noc4C)CC3)C2)cc1 | inactive | 
7 | CC1CCCC(n2c(=S)[nH]c3ccccc3c2=O)C1C (stereo not given) | 3.55 µM (active) | 
8 | CCOC(=O)N/N=C1/C[C@@H](O)[C@@H](O)[C@@H]2[C@@H]3C(=O)N(CC)C(=O)[C@H]3CC[C@H]12 |  | 8.47% [at 11.4 µM] (inactive)
9 | CC1=N/C(=C\c2ccc([N+](=O)[O-])cc2)C(=O)N1c1ccc(Cl)cc1 | inactive | 
10 | CCOC(=O)N/N=C1/C[C@@H](O)[C@@H](O)[C@@H]2[C@@H]3C(=O)N(C4CCCCC4)C(=O)[C@H]3CC[C@@H]12 |  | -16.3% [at 11.4 µM] (inactive)
11 | Cc1ccc(S(=O)(=O)Nc2cc(=O)[nH]c3c2CCC3)cc1 |  | 8.32% [at 11.4 µM] (inactive)
12 | CN(C)CC/C=C1\c2ccccc2COc2ccccc21 | inactive | 
13 | Cc1ccc(NC(=O)CCc2c(C)nc3ncnn3c2C)nc1 | inactive | 
14 | CC(NC(=O)CCSc1nc(-c2ccc3c(c2)OCO3)cc(C(F)(F)F)n1)c1ccccc1 (stereo not given) | 2 µM (active) | 
15 | C=CCn1c(SC(C)C(=O)NCc2ccc3c(c2)OCO3)nc2scc(-c3ccccc3)c2c1=O (stereo not given) | 2.51 µM (active) | 
16 | O=C(C/C=N/OCc1ccc(F)cc1Cl)c1cnc(-c2ccccc2)s1 | 3.98 µM (active) | 
17 | COC(=O)[C@H](C)[C@H]1C[C@]1(C)[C@H](NC(=O)OCc1ccccc1)c1ccccc1 | 2 µM (active) | 
18 | O=C(CSc1nc2ccccc2s1)Nc1nccs1 | inactive | 
19 | Cn1c2c(c(=O)n(C)c1=O)C(C(F)(F)F)(C(F)(F)F)N=C(c1ccc(Cl)cc1)N2 | 2 µM (active) | 
20 | COCC(=O)N1CCC2(CCCN(Cc3ccccc3OC)C2)CC1 | inactive | 
21 | CCNC(=S)NNC(=O)Cc1ccccc1 | inactive | 
22 | CN=C(NC#N)NCCSC[C@H]1N=CN=C1C |  | -19.2% [at 25.6 µM] (inactive)
23 | Cc1cc([N+](=O)[O-])ccc1NCc1ccccc1 | 3.55 µM (active) | 
24 | C[C@@H](N=C(N)N)C(=O)O |  | 11.8% [at 11.4 µM] (inactive)
25 | CC1(C)C2([N+](=O)[O-])CN3CC1([N+](=O)[O-])CN(C2)C31CCCC1 | inactive | 
